Among the data in PubChem BioAssay AID434973 (Sanford-Burnham Center for Chemical Genomics, 2010) are inhibition values, retold here.

SMILES strings stand for the structures. About 4,900 (1.5%) of roughly 330,000 compounds were called active. The full list was thinned out, with actives kept by preference. A number with no mark means an inactive call.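 Rule for the calls: active = inhibition above about 50% at the single test dose (limit read from the data); inactive = the rest.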

The target of this assay is Sentrin-specific protease 7 (Homo sapiens) (UniProt Q9BQF6). Description: blockers of human SENP7 peptidase activity – biochemical, luminescence, uHTS, primary screen (AID 434973).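 Note: plate controls were DMSO with enzyme for no effect and no enzyme buffer wells for full effect.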 The following applies: recombinant SENP7, Z-RLRGG-aminoluciferin luminescence, 40 min; at 5 µM; active compounds read high.
As for `CCOC(=O)C(O)(c1ccc(N)c(OC)c1)C(F)(F)F` (stereo not given), the inhibition was 3.48%.
Take `NCC(O)c1ccc(O)cc1` (stereo not given): the inhibition is -7.28%.
Regarding `COc1cccc(-c2nc3ccc(N4CCN(C)CC4)cc3[nH]2)c1`, the inhibition was 57.6% (active).
With `CCOC(=O)c1c(N)n(Cc2ccccc2)c2nc3ccccc3nc12`, the inhibition was 13%.
`Cc1nc2ccc(N3CCN(C)CC3)cc2nc1C`: the inhibition is -4.82%.
With `COc1ccc(N=Cc2c(O)n(C)c(=O)[nH]c2=O)cc1`, the inhibition was 22.6%.
For the compound `COc1cc(Cn2c(N)c(C(=O)NCc3ccco3)c3nc4ccccc4nc32)cc(OC)c1OC`, the inhibition was 80.7% (active).
Regarding `Cc1ccc(C)c(NC2=NCCCS2)c1`, the inhibition was 5.92%.
With `CN1CCN(c2cc(N3CCNCC3)ccc2[N+](=O)[O-])CC1`, the inhibition was 6.98%.
For `CCOC(=O)c1c(N)n(CCN2CCOCC2)c2nc3ccccc3nc12`, the inhibition is 0.976%.

The inhibition is the change of the read-out against control, counted positive when it falls.
